Reference: PubChem BioAssay AID1376 (SRMLSC, 2008)
Several values for one entry are separate records, joined by “and”; a condition that tells them apart may be missing. Equal values may be shown once. Hit rate of the full screen: of about 220,000 compounds, about 530 (0.24%) were called active. The sample holds actives, similar compounds and a random draw of the others, so the mix is not that of the screen. Potency and affinity values are given separately. Unmarked numbers belong to inactive results. Rule as the data show it: active = inhibition above about 13%; inconclusive = no clear call, values can overlap the other calls; inactive = below that.

target: Bifunctional protein GlmU (Mycobacterium tuberculosis (strain ATCC 25618 / H37Rv)) (UniProt P9WMN3); experiment: inhibition of mycobacterial GlmU enzyme – biochemical, glucosamine-1-phosphate acetyltransferase (AID 1376);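 also: 0% = complete reaction with vehicle and 100% = reaction without substrate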; details: M. tuberculosis GlmU acetyltransferase enzyme assay; stronger effect = higher value;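 tested at 30 µM in the primary screen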
Sequence (P9WMN3 whole entry, looked up): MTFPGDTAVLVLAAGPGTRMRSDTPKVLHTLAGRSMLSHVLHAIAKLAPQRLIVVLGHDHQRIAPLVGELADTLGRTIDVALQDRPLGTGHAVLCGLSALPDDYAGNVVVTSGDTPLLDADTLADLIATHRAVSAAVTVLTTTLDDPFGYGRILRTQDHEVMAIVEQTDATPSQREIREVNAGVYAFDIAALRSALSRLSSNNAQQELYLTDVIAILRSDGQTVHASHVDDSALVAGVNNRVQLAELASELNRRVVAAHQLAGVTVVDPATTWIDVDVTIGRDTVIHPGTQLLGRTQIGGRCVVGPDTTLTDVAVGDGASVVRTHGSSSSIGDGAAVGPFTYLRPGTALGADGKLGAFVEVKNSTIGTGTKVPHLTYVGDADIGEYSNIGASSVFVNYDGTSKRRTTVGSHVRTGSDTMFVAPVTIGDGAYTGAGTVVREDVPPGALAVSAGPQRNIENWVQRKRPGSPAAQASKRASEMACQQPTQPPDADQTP

Row | Structure (SMILES) | inhibition
1 | O=C(CN(Cc1ccccc1)C(=O)c1cc2c(s1)CCC2)NCc1cccs1 | 14.9% (active)
2 | COC(=O)c1cc(O)cc(OC)c1C(=O)c1c(O)cc(C)cc1O | 0%
3 | Cc1ccc(C(=O)Nc2ccc(Oc3ccc(C(=O)O)c(C(=O)O)c3)cc2)cc1C | 47.7% (active)
4 | COc1ccc(NC(=O)/C(Cl)=C(/Cl)S(=O)Cc2ccc(C)cc2)cn1 (stereo unspecified) | 7.38%
5 | CCCCN(CC(=O)NCc1ccc(F)cc1)C(=O)c1ccco1 | -1.73%
6 | O=C1C(Cl)=C(Nc2ccccc2)C(=O)c2ccccc21 | -4.13%
7 | Cc1ccccc1NC(=O)C(C)n1c2ccccc2c2nc(=O)cc(C)n21 (stereo unspecified) | -3.29%
8 | Cc1ccccc1NC(=S)N(CCN(C)C)C(C)c1ccco1 (stereo unspecified) | -1.1%
9 | Cc1cnc(C)c(N2CCC(C(=O)NCc3ccco3)CC2)n1 | -3.63%
10 | O=C(/C=C/c1ccco1)Nc1ccccc1C(=O)O | 15% (active)
11 | O=C(O)c1cccc2c1C(=O)c1ccccc1C2=O | -4.06%
12 | CN(C)c1ccc(-c2nc3ccccc3n2C)cc1 | 3.52%
13 | O=C(O)c1cccc(Cn2c(Cl)c(/C=N/NC(=O)c3ccccc3O)sc2=O)c1 | 5.34%
14 | COc1cc(/C=c2\sc3n(c2=O)C(c2ccccc2)C(c2ccccc2)=NN=3)ccc1O (stereo unspecified) | -0.15%
15 | CCn1ncc(NC(=S)Nc2ccc3c(c2)OCO3)c1C(N)=O | -0.08%
16 | COCCNc1nc(SCc2ccccc2)nc2sc3c(c12)CCC3 | -0.26%
17 | O=S(=O)(Nc1nc(CN2CCOCC2)nc2sc3c(c12)CCCC3)c1cc(F)ccc1F | 2.36% and -0.91%
18 | O=C1C2C(c3ccccc3)=NN(c3ccccc3)C2C(=O)N1c1ccccc1 (stereo unspecified) | 0.94%
19 | COc1cccc(NC(=O)C(Sc2nnc(Nc3ccccc3C)s2)c2ccccc2)c1 (stereo unspecified) | -3.98%
20 | N=C1/C(=C/c2cccn2CCOc2ccccc2)C(=O)N=C2SC=C(c3ccccc3)N12 | 2.69%
21 | CNc1ccc(/C=C(\C#N)c2ccccn2)cc1[N+](=O)[O-] | 13.2% (active)

Row | Structure (SMILES) | inhibition
22 | Cc1cc(Cc2ccc(N)c(C)c2)ccc1N | -3.87%
23 | O=C1NC(=O)/C(=C/c2ccc(O)cc2)S1 | 2.35%
24 | Cc1noc(C)c1COC(=O)C(c1ccccc1)c1ccccc1 | -2.73%
25 | CC(NC(=O)c1ccco1)C1COc2ccccc2O1 (stereo unspecified) | 1.62%
26 | O=C(Nc1ccccc1)c1ccc2nsnc2c1 | 19.3% (active)
27 | COc1ccc(Nc2ccc(N3C(=O)CCC3=O)cc2[N+](=O)[O-])cn1 | 2.73%
28 | O=C(O)c1ccccc1/C=N/NC(=O)C1CCCCC1 | 1.79%
29 | CC(=O)N=c1sc2ccccc2n1C | -1.3%
30 | Nc1ccc2nc3c(=O)n(C4CCCCC4)c(=O)[nH]c3nc2c1 | -0.52%
31 | Cn1nc(-c2ccccc2)c(C(=O)NC(C(=O)O)c2ccccc2)c1Cl (stereo unspecified) | 1.91%
32 | Cc1noc(NS(=O)(=O)c2ccc(N/C=C\C(=O)c3ccccc3)cc2)c1C | 1.37%
33 | COc1cccc(/C=N/n2c(-c3ccco3)nc3ccccc3c2=O)c1 | 12.8% (active)
34 | COc1ccc(NC(=O)c2cccs2)cc1 | -2.83%
35 | CCCCCC/C(C)=C1/SC(=S)NC1=O | -3.54%
36 | COc1ccc(NC(=O)c2cc3nc(-c4ccccc4)cc(-c4ccccc4)n3n2)c(OC)c1 | 20.8% (active)
37 | Cc1ccc(/C(O)=C2\C(=O)C(=O)N(CC(C)O)C2c2ccccn2)cc1 (stereo unspecified) | -0.84%
38 | Cc1cccc(N=Nc2cnc(N)s2)c1 | 4.97%
39 | CCCCNc1ccc(C(=O)O)cc1 | -0.8%
40 | CCN1CCN(c2cc(C)c3cc(NC(=O)c4ccccc4F)ccc3n2)CC1 | -4.15%
41 | Cc1cc(C(=O)NC(C)c2ccccc2)c2cc(F)ccc2n1 (stereo unspecified) | 2.48%
42 | COC(=O)c1cc(C#N)c(Oc2ccccc2)nc1C | 0.33%

Row | Structure (SMILES) | inhibition
43 | O=C(Cn1cnc2ccccc2c1=O)N1CCN(c2ccccc2)CC1 | 5.67%
44 | COc1ccc(/C=C(\C)c2nc(C)c(-c3ccccc3)c(=O)[nH]2)cc1 | 4.53%
45 | CS(=O)(=O)N(CC(=O)Nc1c(F)cccc1F)c1cccc([N+](=O)[O-])c1 | 1.32%
46 | COc1cc(C(=S)N2CCCC2)cc(Cl)c1OCC(=O)Nc1ccc(C)cc1C | -4.86%
47 | O=C(O)c1ccc(N=Nc2c(O)[nH]c3cc(Cl)ccc23)cc1 | 11%
48 | O=C1CCCC2=C1C1c3ccccc3C(=O)N1c1ccc(C(=O)c3ccccc3)cc1N2 (stereo unspecified) | 0.1%
49 | Cc1ccccc1-c1cc(=O)c2c(O)cccc2o1 | -2.72%
50 | O=C(CSc1ccccc1C(=O)O)NCC1CCCCC1 | -4.3%
51 | COC(=O)c1ccc(S(=O)(=O)N2CCCCCC2)n1C | 12.8% (active)
52 | Cc1cc(N2CCC(C(=O)NC3CC3)CC2)nc(-c2ccccc2)n1 | 1.37%
53 | Cn1c(Cc2ccc3c(c2)OCO3)nnc1SCC(=O)N1CCc2ccccc2C1 | 1.71%
54 | COc1ccc(/C=C/C(=O)OCC(=O)NC(=O)NC(C)(C)C)cc1 | 1.36%
55 | O=C(COC(=O)c1c[nH]c(=O)[nH]c1=O)NCc1ccccc1 | 13.3% (active)
56 | N#Cc1cc(C(=O)c2cc(Cl)ccc2O)cn(CC2CCCO2)c1=O (stereo unspecified) | 1%
57 | NC(=O)c1ccc(/C(N)=N/S(=O)(=O)c2cc(C(F)(F)F)cc(C(F)(F)F)c2)cc1 | 2.05%
58 | CCCCC(=O)c1c(O)c2ccccc2oc1=O | 0.58%
59 | O=C1c2ccccc2CC1(Cc1ccccc1)Cc1ccccc1 | -4.43%
60 | Fc1ccc(OCc2nn3c(Cn4nnc5ccccc54)nnc3s2)cc1 | 3.23%
61 | Cc1ccc(C(=O)/C=C/Nc2ccc(S(=O)(=O)Nc3onc(C)c3C)cc2)cc1 | 14.2% (active)
